Screening data as filed in PubChem BioAssay.
Compounds with a hit are over-represented: about 6.1% of the library has one in this group of screens.
D3 antag – D3 dopamine receptor (human) antagonism | max response, negative = inhibition, % | 360,000 compounds, 2.5% hits | P35462 | AID 652054 | D3R cells, DiscoveRx beta-arrestin luminescence, antagonist mode; hits give low values; in the data active = max response below about -50%
Target sequence (P35462 whole entry, looked up): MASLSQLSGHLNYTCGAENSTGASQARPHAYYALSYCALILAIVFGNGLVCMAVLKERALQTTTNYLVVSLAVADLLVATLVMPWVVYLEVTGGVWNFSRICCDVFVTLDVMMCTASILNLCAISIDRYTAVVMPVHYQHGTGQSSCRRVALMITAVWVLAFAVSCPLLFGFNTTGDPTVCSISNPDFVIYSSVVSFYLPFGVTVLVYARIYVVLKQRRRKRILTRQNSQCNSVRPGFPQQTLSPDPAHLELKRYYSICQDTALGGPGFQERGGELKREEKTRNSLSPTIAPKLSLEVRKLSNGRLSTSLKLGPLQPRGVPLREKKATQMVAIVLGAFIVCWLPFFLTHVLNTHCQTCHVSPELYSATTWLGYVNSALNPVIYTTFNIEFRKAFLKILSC
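Cells plated overnight at 1500 cells/well, then exposed to library compounds with dopamine controls for 90 minutes at 37 degrees C. DiscoveRx reagent added for 30–60 minutes at room temperature; luminescence read, quantitative HTS format.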
DRD3 agonist – D3 dopamine receptor (human) agonism. P35462. D3R DiscoveRx beta-arrestin cells, luminescence, 90 min. max activation, %. 410,000 compounds, 0.58% hits. AID 652048; in the data active = max activation above about 30%
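Agonist mode: compounds and dopamine controls were applied to plated cells for 90 min at 37 degrees C after an overnight attachment at 1500 cells/well. Luminescent read-out followed 30 - 60 minutes at room temperature with DiscoveRx detection reagent.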
D1 ag – human D1 receptor agonism. P21728. activation, % at 2 µM. AID 504660. HEK293 T-REx D1 cells, calcium flux, agonist mode. 360,000 compounds, 1% hits; in the data active = activation above about 30%
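Agonism was scored from calcium flux recorded over 180 s (1 read/s) after pintool compound addition, following a 10-cycle baseline. Cells were inducible force-coupled HEK293 TREx D1, plated overnight at 30 C and loaded with no-wash calcium dye.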
D1 antagonist – human D1 dopamine receptor antagonism | P21728 | HEK293 TREx D1 cells, calcium flux, dopamine EC80; hits give low values | activity change, negative = inhibition, % at 10 µM | 360,000 compounds, 3.2% hits; in the data active = activity change below about -30%
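Antagonism measured as reduced calcium response to an EC80 dopamine addition following 180 s compound pre-read; cells were inducible HEK293 Trex D1 plated overnight at 30 C, read kinetically at 1 cycle/sec.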
D1 PAM – human D1 dopamine receptor positive modulation. potentiation, % at 10 µM. P21728. 360,000 compounds, 0.036% hits. AID 504651. HEK293 TREx D1 cells, calcium flux, dopamine EC20 potentiation; in the data active = potentiation above about 30%
A number is an active result; - = inactive; ? = inconclusive; . = not tested or not shown; ! = not confirmed by another sample.

SMILES	D3 antag	DRD3 agonist	D1 ag	D1 antagonist	D1 PAM
Cc1cc(=O)n2c3c(c4c(cc13)c(CN(C)C)cc(=O)n4C)OC2	-	-	.	.	.
CCOc1ccccc1NC(=O)Cn1c(=O)n(CC(=O)NCc2ccccc2Cl)c(=O)c2sccc21	.	-	-	-	-
CC(C)c1nnc(NC(=O)C2CCCN2C(=O)Nc2ccccc2[N+](=O)[O-])s1 (stereo not given)	-	-	-	-	-
CCCCN1CCCC1CNC(=O)c1cc(C#N)c2ccccc2c1OC (stereo not given)	.	.	-	-41	-
CCOc1ccccc1NC(=O)Cn1c(=O)n(CCCC(=O)NCCc2ccc(C)cc2)c(=O)c2ccccc21	.	-	-	-	-
Cc1ccc(NS(=O)(=O)c2ccc(OCC(=O)NCC3CCCO3)cc2)cc1 (stereo not given)	-	-	-	-38	-
COc1ccc(NC(=O)c2nc[nH]c2C(=O)NCCCCCNC(=O)OC(C)(C)C)cc1	.	.	-	-	-
COc1ccc(-c2nnc(SCC(=O)Nc3cccc(F)c3)s2)cc1	.	-	-	-	-
Cc1cc(C(=O)COC(=O)C2=COCCO2)c(C)n1-c1cccc(F)c1	-	-	-	-	-
O=[N+]([O-])c1c(Nc2ccc(O)cc2)cc(Cl)c2nonc12	-161	-	-	-42	-
Cc1c(C(=O)NCC2COc3ccccc3O2)oc2ccc(S(=O)(=O)N3CCOCC3)cc12 (stereo not given)	-	-	-	-	-
COC(=O)c1ccc(CN2CCCCC2)cc1	-55.7	-	-	-	-
O=C(Nc1ccc2c(c1)CCCN2C(=O)c1ccco1)c1cc([N+](=O)[O-])ccc1Cl	-	-	-	-42	-
COc1cccc(/C=N/Nc2nc(Nc3ccc([N+](=O)[O-])cc3)nc(N3CCCC3)n2)c1O	-119.4	-	-	-	-
CCc1ccc(NC(=O)c2cc3c(=O)n(Cc4cccs4)ccc3nc2C)cc1	.	-	-	-	-
CC(=O)Oc1cc(C)c(OC(C)=O)c2ccccc12	.	-	.	.	.
CCC(NC(=O)Nc1nnc(C(F)(F)F)s1)(C(F)(F)F)C(F)(F)F	-	-	31.3	-57.8	-
CCn1c(C)c(C(C)=O)c(N2CCCCC2)nc1=S	-	-	-	-89.2	-
O=C/C=C/c1c(-c2ccccc2)cc2oc3ccccc3cc1-2	-66	-	-	-	-
Cn1c(=O)oc2cc(S(=O)(=O)N3CCCC(C(=O)N4CCc5ccccc5C4)C3)ccc21 (stereo not given)	?	-	-	-37.6	.
Cc1ccc(C(=O)NNC(=O)/C=C\C(=O)O)cc1	-	-	-	-	-
Cc1ccc(N=C(NOCc2ccc(Cl)cc2Cl)c2nonc2N)c(C)c1	-	-	-	-	-
COc1ccc(N2CCN(C(=O)C3CCN(S(=O)(=O)c4ccc5c(c4)oc(=O)n5C)CC3)CC2)cc1	-	-	-	-	-
CCOC(=O)C1=C(Nc2ccccc2)CC(C)(O)C(C(=O)OCC)C1c1ccc(Cl)cc1 (stereo not given)	-	-	-	-	-
Cc1cc(O)c(C(C)C)cc1C1(c2cc(C(C)C)c(O)cc2C)OC(=O)c2ccccc21	-	61.4	-	-	-
SMILES	D3 antag	DRD3 agonist	D1 ag	D1 antagonist	D1 PAM
CCOc1ccc(S(=O)(=O)N2CCOCC2)cc1NC(=O)C1=COCCO1	-	-	-	-	-
CC(=O)c1c(C)[nH]c(C(=O)Nc2ccc(Cl)c(S(=O)(=O)N(C)C)c2)c1C	-	-	-	-50	-
COc1ccc(NC(=O)Nc2cc(C)ccc2OC)cc1	-	-	-	-32	-
COc1cc(OC)c(OC)cc1CN1CCN(c2ccccc2OC)CC1	-66.4	-	-	-	-
CN(C)CC1CCCCC1C1(O)c2ccccc2CSc2sccc21 (stereo not given)	-73	-	78	-	-
Cc1ccc(-n2c(Cl)c(Cl)nc(Cl)c2=O)cc1	-106	-	-	-	-
O=C(Cn1c(NCCO)nc2ccccc21)N1CCN(Cc2ccccc2)CC1	-	-	-	-41.4	-
COc1ccc(C2CCCN2C(=S)Nc2cccc(C)c2)cc1OC (stereo not given)	-	-	-	-59	-
O=C(c1cccc(C(F)(F)F)c1)C1CCCN(Cc2cccn2-c2ncccn2)C1 (stereo not given)	-54	-	-	-	-
CCOC(=O)N1CCc2c(sc3nc(SC(C)C)n(N)c(=O)c23)C1	-	31.2	-	-	-
CC1(C(=O)Nc2cnc3ccccc3c2)CCN1C(=O)c1ccccc1CCc1ccccc1 (stereo not given)	-	-	.	.	.
O=C1CC2(CCN(C(=O)c3cccc([N+](=O)[O-])c3)CC2)Oc2ccccc21	-	-	-	-	-
COc1cc(NC(=O)CCN2CCN(Cc3ccccc3)CC2)cc(OC)c1	-54	-	-	-	-
CCOC(=O)C1CCN(Cc2cnc(Oc3ccc(N)cc3)s2)CC1	-	-	-	-	-
Cc1ccc(C(=O)NCC(c2ccc3c(c2)OCO3)N2CCN(C)CC2)cc1C (stereo not given)	.	-	-	-	-
COc1ccc(NC(=O)CCN2CCC(C)CC2)cc1	-76	-	-	-	-
COc1ccc(CN2CCNC(=O)C2CC(=O)NC2CCOCC2)c(F)c1 (stereo not given)	-	-	-	-	-
COc1ccccc1N1CCN(CC(=O)Nc2cc(F)ccc2C)CC1	-83	-	-	-	-
COc1cc(N2CCCC2)c(OC)cc1/C=C(/C#N)c1ccc(Br)cc1	?	-	38.9	-	-
COc1cccc(Oc2cn[nH]c2-c2ccc(O)cc2O)c1	-	-	-	-	-
O=C(CCCc1ccncc1)c1ccccc1	?	-	.	.	.
O=C(N/N=C/c1ccco1)c1cc([N+](=O)[O-])cc([N+](=O)[O-])c1	-	-	-	-	-
c1ccc(C(c2ccccc2)c2noc(CN3CCC(c4ccncc4)CC3)n2)cc1	-	52	-	-	-
COc1cc(/C=C(/C#N)C(=O)NCc2ccccc2)cc(OC)c1OC	-	-	-	-	-
CCOC(=O)CC1C(=O)NCCN1c1nc2c(C)cccn2c(=O)c1/C=C1\SC(=S)N(CC(C)C)C1=O (stereo not given)	.	.	111	-	-
SMILES	D3 antag	DRD3 agonist	D1 ag	D1 antagonist	D1 PAM
CN(C)S(=O)(=O)c1ccc2c(c1)N(CC(=O)Nc1ccc(OC(F)(F)F)cc1)C(=O)CS2	.	-	-	-	-
CC(OC(=O)c1cc(=O)[nH]c2ccccc12)C(=O)NC1CCCCC1C (stereo not given)	-	-	-	-	-
CCn1c(Cc2ccccc2)nnc1SCC(=O)Nc1ccc2c(c1)OCCO2	-	35.4	-	-	-
O=c1cc(-c2ccccc2)oc2ccc(O)cc12	-	-	-	-	-
CCOC(=O)c1c(C)[nH]c(C(=O)OCc2csc(CC(=O)Nc3ccccc3C)n2)c1C	-	35.6	-	-	-
CCc1ccc(CN(Cc2cn[nH]c2-c2ccc(OC)cc2)C(=O)Nc2cc(Cl)ccc2OC)cc1	.	-	-	-62	-
CCN1CCCC1CNC(=O)c1cc2c(OC)cccc2[nH]1 (stereo not given)	-	-	-	-	-
COc1ccc(C(=O)CCN2CCCCCC2)cc1	-53.9	-	-	-	-
